Source: PubChem
D1 antag = Antagonist of Human D 1 Dopamine Receptor: qHTS. D(1A) dopamine receptor (Homo sapiens), P21728. AID 504652, 2011. hit rate 3.2% among 360,000. activity change, negative = inhibition, % at 10 µM. HEK293 TREx D1 cells, calcium flux, dopamine EC80; stronger effect = lower value; in the data active = activity change below about -30%
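HEK293 T-REx cells expressing inducible, force-coupled D1 receptor; no-wash Ca dye, 30–90 min RT. Cmpd → 180 s read at 1 Hz → EC80 DA → 180 s read.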
D1 agonist = Allosteric Agonists of the Human D1 Dopamine Receptor: qHTS; D(1A) dopamine receptor (Homo sapiens), P21728; HEK293 T-REx D1 cells, calcium flux, agonist mode; activation, % at 2 µM; hit rate 1% among 360,000; AID 504660, 2011; in the data active = activation above about 30%
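Agonism was scored from calcium flux recorded over 180 s (1 read/s) after pintool compound addition, following a 10-cycle baseline. Cells were inducible force-coupled HEK293 TREx D1, plated overnight at 30 C and loaded with no-wash calcium dye.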
Eya2 inh = qHTS Assay for Inhibitors of the Phosphatase Activity of Eya2 | recombinant Eya2, OMFP fluorescence dephosphorylation (OMFP is methylfluorescein phosphate) | hit rate 0.006% among 330,000 | AID 488837, 2010 | Protein phosphatase EYA2 (Homo sapiens), O00167 | Potency, µM (highest dose often 76.9 µM), hits mostly inhibitors
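Eya2 protein (added as 0.2 uM solution) was preincubated with compound for 10 min at ambient temperature in 50 mM HEPES pH 7.5, 50 mM NaCl, 5 uM MgCl2, 0.05% BSA, 1 mM DTT. OMFP (added at 50 uM) then reacted 10 min; fluorescence read at 485/525 nm.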
D1 PAM = Potentiators of Human D1 Dopamine Receptor: qHTS | D(1A) dopamine receptor (Homo sapiens), P21728 | HEK293 TREx D1 cells, calcium flux, dopamine EC20 potentiation | potentiation, % at 10 µM | hit rate 0.036% among 360,000; in the data active = potentiation above about 30%
GALK inhibitor = qHTS Assay for Inhibitors of Human Galactokinase (GALK); hit rate 0.007% among 270,000; Potency, µM (doses to about 57.5 µM), actives largely listed as inhibitors; P51570; AID 1868, 2009; Purified GALK, Kinase-Glo residual ATP luminescence
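5 nM enzyme, 35 uM ATP, 100 uM galactose, 20 mM HEPES pH8.0, 5 mM MgCl2; 1 h RT; residual ATP by Kinase-Glo Plus luminescence, qHTS format.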
USP2a inh = qHTS Assay for Inhibitors of Ubiquitin-specific Protease USP2a Using CHOP2 as the Reporter; USP2 core, Ub-CHOP2 coupled fluorogenic reporter, 485/531; Potency, µM (titrated, usually from 38.3 µM), actives largely listed as inhibitors; hit rate 0.01% among 330,000
Target sequence (O75604 whole entry, looked up): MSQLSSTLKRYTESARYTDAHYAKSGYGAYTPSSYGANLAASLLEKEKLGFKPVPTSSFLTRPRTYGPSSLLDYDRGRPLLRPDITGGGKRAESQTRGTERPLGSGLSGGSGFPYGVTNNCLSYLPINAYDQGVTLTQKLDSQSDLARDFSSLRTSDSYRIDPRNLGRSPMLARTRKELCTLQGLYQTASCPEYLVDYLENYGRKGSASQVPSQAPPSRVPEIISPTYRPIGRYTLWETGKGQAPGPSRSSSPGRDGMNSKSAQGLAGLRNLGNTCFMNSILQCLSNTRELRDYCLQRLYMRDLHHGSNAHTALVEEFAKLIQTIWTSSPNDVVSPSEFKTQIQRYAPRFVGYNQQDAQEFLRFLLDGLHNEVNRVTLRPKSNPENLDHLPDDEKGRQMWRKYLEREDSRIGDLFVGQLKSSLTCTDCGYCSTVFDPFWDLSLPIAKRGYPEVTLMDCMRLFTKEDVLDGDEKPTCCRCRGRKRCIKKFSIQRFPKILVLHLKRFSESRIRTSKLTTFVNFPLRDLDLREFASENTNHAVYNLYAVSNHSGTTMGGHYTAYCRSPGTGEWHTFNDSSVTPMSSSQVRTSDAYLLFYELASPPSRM
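Cell-free coupled assay: 10nM USP2 core preincubated 30min RT with compound in Tris-HCl pH 8.0/CaCl2/CHAPS buffer, then 25nM Ub-CHOP2 and 25nM reporter substrate; fluorescence (Ex 485/Em 531) read after 60min RT, normalized to NEM inhibition, concentration-response curves fitted.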
A number is an active result. Compounds with a hit are over-represented: about 3.9% of the library has one in this group of screens. Unless noted, calls come from the whole dose curve; as a rule, active = well fitted inhibition curve with a large enough effect; inconclusive = small, poorly fitted or top-dose-only effect, or effect the other way; inactive = flat fitted curve, though single readings scatter.

Results for Cc1ccc(N(CC(=O)NCCSCc2ccco2)S(=O)(=O)c2ccc(F)cc2)cc1 ?
D1 antag: inactive; D1 agonist: inactive; Eya2 inh: inactive; D1 PAM: inactive; GALK inhibitor: inactive; USP2a inh: inactive

What do the screens show for `COc1ccccc1NC(=O)CN(C)S(=O)(=O)c1ccc2c(c1)c(=O)n(C)c(=O)n2C`?
D1 antag: inactive; D1 agonist: inactive; D1 PAM: inactive

Results for O=C(CNC(c1ccccc1)c1ccccc1)Nc1c(F)cccc1F ?
D1 antag: -38; D1 agonist: inactive; Eya2 inh: inactive; D1 PAM: inactive; GALK inhibitor: inactive; USP2a inh: inactive

What do the screens show for `CCc1ccc(CNC(=O)c2ccc(OC)c(OC3CCN(C(C)C)CC3)c2)nc1`?
D1 antag: -80.0; D1 agonist: inactive; Eya2 inh: inactive; D1 PAM: inactive; GALK inhibitor: inactive; USP2a inh: inactive

What do the screens show for `Cc1cc(N/C(=N/S(=O)(=O)c2cc(F)ccc2F)c2ccccc2)n(-c2ccccc2)n1`?
D1 antag: -36; D1 agonist: inactive; Eya2 inh: inactive; D1 PAM: inactive; GALK inhibitor: inactive; USP2a inh: inactive

What do the screens show for `O=C(Oc1cc(-c2ccccc2)no1)c1ccc(F)cc1`?
D1 antag: -46.6; D1 agonist: inactive; Eya2 inh: inactive; D1 PAM: inactive; GALK inhibitor: inactive; USP2a inh: inactive

How did N[C@H](C(=O)O)[C@H](Cc1ccccc1)C(=O)O do in these assays?
Eya2 inh: inactive

What do the screens show for `COc1ccc(Cl)cc1NC(=O)c1ccccc1C`?
D1 antag: -44; D1 agonist: inactive; Eya2 inh: inactive; D1 PAM: inactive; GALK inhibitor: inactive; USP2a inh: inactive

How did CCC(=O)Nc1ccc(Cl)c(NC(=S)NC(C)=O)c1 do in these assays?
D1 antag: inactive; D1 agonist: inactive; Eya2 inh: inactive; D1 PAM: inactive; GALK inhibitor: inactive; USP2a inh: inactive

What do the screens show for `CN1C/C(=C\c2ccc(N3CCOCC3)cc2)C(=O)/C(=C/c2ccc(N3CCOCC3)cc2)C1`?
D1 antag: inactive; D1 agonist: 46; Eya2 inh: inactive; D1 PAM: inactive; USP2a inh: inactive

Results for Cc1cc(C(=O)COC(=O)c2ccc(O)cc2)c(C)n1-c1ccccc1F ?
D1 antag: -30.0; D1 agonist: inactive; Eya2 inh: inactive; D1 PAM: inactive; GALK inhibitor: inactive; USP2a inh: inactive

What do the screens show for `C=CCNC(=O)c1onc(CSc2ccc(F)cc2)c1C(=O)O`?
D1 antag: -34.3; D1 agonist: inactive; Eya2 inh: inactive; D1 PAM: inactive; GALK inhibitor: inactive; USP2a inh: inactive

What do the screens show for `CCN1CCc2c(sc(NC(=O)c3ccc(S(=O)(=O)N(C)c4ccccc4)cc3)c2C(=O)NC)C1`?
D1 antag: inactive; D1 agonist: 175.0; Eya2 inh: inactive; D1 PAM: inactive; GALK inhibitor: inactive; USP2a inh: inactive

What do the screens show for `Cc1ccc2c(=O)cc(C(=O)Nc3c(C)cccc3C)oc2c1`?
D1 antag: -32.1; D1 agonist: inactive; D1 PAM: inactive

Results for Cc1nc(Cl)c(C(=O)NCc2ccccc2)c(C)c1Cl ?
D1 antag: inactive; D1 agonist: inactive; Eya2 inh: inactive; D1 PAM: inactive; GALK inhibitor: inactive; USP2a inh: inactive

What do the screens show for `COc1cc(C(=O)NCCc2sc(-c3ccc(C)cc3)nc2C)cc(OC)c1OC`?
D1 antag: inactive; D1 agonist: inactive; D1 PAM: inactive

What do the screens show for `COc1ccc(Cl)cc1NC(=O)Cn1c(=O)c(-c2ccccc2NC(C)=O)nc2ccccc21`?
D1 antag: inactive; D1 agonist: inactive; D1 PAM: inactive

What do the screens show for `Cc1cc(Br)ccc1NC(=O)C1CSC2(C)CCC(=O)N12` (configuration not stated)?
D1 antag: inactive; D1 agonist: inactive; Eya2 inh: inactive; D1 PAM: inactive; USP2a inh: inactive
